About 64,000 (15%) of roughly 420,000 compounds were called active. Another 27% or so got no clear call; they are omitted. Calls follow the shape of the dose curve; as a rule, active = well fitted inhibition curve with a large enough effect; inconclusive = small, poorly fitted or top-dose-only effect; inactive = flat fitted curve, though single readings scatter. The list is a sample of the results. Where a call stands in place of a potency, no number is given.
Potency is read from the fitted curve at half-maximal effect.

This test is described as follows: qHTS for Inhibitors of human tyrosyl-DNA phosphodiesterase 1 (TDP1): qHTS in cells in absence of CPT. Also: nearly all actives have a fitted effect of over 55% in size. Particulars: DT40 Tdp1-/- hTDP1 cells, no CPT, ATP luminescence, 48 h; activity change, negative = growth inhibition: at 46.2 µM (top of the series). In short, it runs like this: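 Cells were dispensed at 400 per well, compounds added by pin tool, plates incubated ≥48 hr at 37 °C, then CellTiter-Glo added for 30 min at room temperature before luminescence reading. Line: DT40 Tdp1-/- complemented with hTDP1; camptothecin omitted.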
(In qHTS, concentration-response curves come from the screen itself.)
With `Cc1ccc(/C=N\n2c(-c3ccccc3)n[nH]c2=S)s1`, the Potency entry was “inactive”. `CC(C)N(C(=O)[C@H]1C[C@H](CC(=O)NC(C)(C)C)C(=O)N2CCc3c([nH]c4ccc(Cl)cc34)[C@]12C)C(C)C`: the Potency was 6.51 µM (active). Take `CCOC(=O)COc1ccc([N+](=O)[O-])cc1`: the Potency result was “inactive”. Regarding `O=c1[nH]nc(Cc2ccccn2)c2ccccc12`, the Potency entry is “inactive”. As for `C/C(=N/NC(=O)CSc1ccccn1)c1ccc([N+](=O)[O-])cc1`, the Potency entry is “inactive”. For `CN(C)S(=O)(=O)c1ccc(C(=O)NCC(C)(C)N2CCOCC2)cc1` the value was “inactive”; for `COc1ccc(NC(=S)SC)cc1OC`, “inactive”; for `S=C(Nc1cccc(Cl)c1)Nc1ccc2cn[nH]c2c1`, “inactive”. With `O=C(CCn1ccc2cc(S(=O)(=O)N3CCCC3)ccc21)NCc1cccc(Cl)c1`, the Potency is 20.6 µM (active). On to `COc1ccc(/C=C2\SC(=S)N(CCC(=O)N3CCOCC3)C2=O)cc1OC`, for which the Potency result was “inactive”. For `CN(CCC1CCOCC1)C(=O)CC1C(=O)NCCN1Cc1cccc(F)c1` (stereo not drawn) the value was “inactive”; for `Cc1c(Cl)cccc1NC(=O)[C@@]1(CC(=O)O)CC(/C=C/c2ccccc2)=NO1`, “inactive”. As for `COc1ccc(C(=O)Nc2nc(-c3ccc(OC)cc3)c(-c3ccc([N+](=O)[O-])cc3)s2)cc1`, the figure is 9.2 µM (active); as for `Cc1ccc(-c2cc(C(=O)N/N=C/C=C/c3ccco3)c3ccccc3n2)cc1C`, 8.2 µM (active). `Cc1ccc(CSCCNC(=O)CN(c2ccc(F)cc2)S(C)(=O)=O)cc1`: the Potency result is “inactive”. For `Cc1cccc(C(=O)OCC(=O)Nc2ccc(F)cc2)c1` the value was “inactive”; for `Cc1ccc(-n2cnc3ncnc(-c4ccccc4)c32)cc1`, “inactive”; for `Cc1ccc(NC(=O)CN2C(=O)NC(C)(c3ccc(Cl)cc3)C2=O)c(Br)c1` (stereo not drawn), “inactive”.

For `Cc1ccc(NC(=O)CSc2nn3c(=O)c(C)nnc3s2)cc1Cl`, the Potency entry was “inactive”. For `COCCNc1nnc(SCC(=O)NNC(=O)c2ccco2)s1` the value was “inactive”; for `CCC1CCCCN1C(=S)Nc1ccc(C(C)=O)cc1` (stereo not drawn), “inactive”; for `COCCOCCn1cnc2ccccc21`, “inactive”. With `CN(C)c1ccnc(Nc2ccc(F)cc2)c1C#N`, the Potency result was “inactive”. As for `CCS(=O)(=O)C1=NSC2=NC(=O)/C(=C\c3ccc(OS(=O)(=O)c4ccccc4)cc3)C(=N)N21`, the Potency result is “inactive”.

As for `C=CCN1C(=NC(=O)COc2ccccc2)SC2CS(=O)(=O)CC21` (stereo not drawn), the Potency entry was “inactive”.

As for `CCCCn1c(N)c(N(CC(C)C)C(=O)c2cccc(S(=O)(=O)N3CC(C)OC(C)C3)c2)c(=O)[nH]c1=O` (stereo not drawn), the Potency entry was “inactive”. Regarding `CCOc1ccc(NS(=O)(=O)c2ccc(N)cc2)nn1`, the Potency result is “inactive”. Regarding `CCSc1ncc(Cl)c(C(=O)Nc2c(C(=O)c3ccccc3)oc3ccccc23)n1`, the Potency result is “inactive”.

For the origin of these results see PubChem BioAssay AID686978 (National Center for Advancing Translational Sciences (NCATS), 2013).
